Assay outcomes deposited in PubChem BioAssay by National Center for Advancing Translational Sciences (NCATS).
Rows were chosen to be rich in hits. Some 5.3% of all compounds tested hit in one or more screens of this group.
Sfp inh: qHTS Assay for Inhibitors of Bacillus subtilis Sfp phosphopantetheinyl transferase (PPTase). 4'-phosphopantetheinyl transferase ffp (Bacillus subtilis), Q9F4F7. Biochemical Sfp PPTase activity, qHTS. Potency, µM, without a hit: largest response in the series, negative = inhibition, actives largely listed as inhibitors. 310,000 tested, 3.5% active;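 further: the enzyme is Sfp with the accession as filed and its product quenches rhodamine fluorescence; potency means the concentration at half of the fitted maximal effect; 0% = enzyme reaction without inhibitor and -100% = no enzyme wells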
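Reaction rates are the 30-min fluorescence difference (ex 525, em 598 nm) in wells containing 15 nM Sfp, 5 uM rhodamine-CoA and 12.5 uM BHQ-2-YbbR at pH 7.6 with 10 mM MgCl2.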
JMJD2E inh: qHTS Assay for Inhibitors of Human Jumonji Domain Containing 2E (JMJD2E) | Lysine-specific demethylase 4E (Homo sapiens), B2RXH2 | JMJD2E catalytic domain, FDH-coupled NADH fluorescence (FDH is formaldehyde dehydrogenase) | Potency, µM (highest dose often 57.1 µM), for inactives: at the top dose activity change, negative = inhibition, actives largely listed as inhibitors | 230,000 tested, 1.6% active; active means well fitted inhibition curve with a large enough effect, not every such curve was filed as active; inconclusive means small, poorly fitted or top-dose-only effect, or another doubt; inactive means no such curve, though single readings can be large or run the other way;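 further: potency means the concentration at half of the fitted maximal effect; 0% = wells with enzyme and -100% = buffer wells without enzyme; nearly all actives have a fitted effect of over 50% in size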
Target sequence (B2RXH2 1-337 limits assumed): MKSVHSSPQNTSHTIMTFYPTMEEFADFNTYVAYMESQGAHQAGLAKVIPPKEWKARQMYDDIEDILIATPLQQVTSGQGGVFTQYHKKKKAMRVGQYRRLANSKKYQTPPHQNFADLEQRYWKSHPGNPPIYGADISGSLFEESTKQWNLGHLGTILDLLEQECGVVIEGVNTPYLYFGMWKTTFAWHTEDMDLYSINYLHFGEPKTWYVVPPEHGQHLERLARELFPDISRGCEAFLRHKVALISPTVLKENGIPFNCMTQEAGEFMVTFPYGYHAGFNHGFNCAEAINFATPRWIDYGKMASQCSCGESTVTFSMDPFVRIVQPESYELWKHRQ
Tau fibril ThT: qHTS for Inhibitors of Tau Fibril Formation, Thioflavin T Binding; Microtubule-associated protein tau (Homo sapiens), P10636; recombinant tau K18 P301L, heparin-induced fibrillization, ThT fluorescence; Potency, µM (highest dose often 57.4 µM), inactives show top-dose activity, negative = inhibition, usual class: inhibitors; 270,000 tested, 2.1% active; AID 1460, 2008; further: potency means the concentration at half of the fitted maximal effect; nearly all actives have a fitted effect of over 55% in size
Target sequence (P10636 561-689 P618L limits assumed): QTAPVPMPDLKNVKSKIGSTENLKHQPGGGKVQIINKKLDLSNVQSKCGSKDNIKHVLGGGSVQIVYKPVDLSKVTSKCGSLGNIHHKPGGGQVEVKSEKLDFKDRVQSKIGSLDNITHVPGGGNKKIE
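Heparin-induced fibrillization of the P301L-mutant K18 repeat-domain fragment of human tau was followed by ThT binding in quantitative high-throughput format.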
Coupling enz: qHTS Assay for Inhibitors of Fructose-1,6-bisphosphate Aldolase from Giardia Lamblia: Coupling assay counterscreen. coupling enzyme system counterscreen, AmpLite Red fluorescence. activity change, negative = inhibition, % at 58.2 µM, hits read low. 290,000 tested, 0.67% active. AID 2472, 2010; in the data active means activity change below about -30%
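Final compound at 57.5 uM, incubated 10 min at RT with coupling enzyme reagent (glyceraldehyde-3-phosphate), then 20 min with substrate and AmpLite Red detection. Fluorescence read at 525/598 nm; tests interference with the coupling assay, not aldolase inhibition.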
Tau fluor cs: Counterscreen qHTS for Inhibitors of Tau Fibril Formation, Fluorescence Polarization | 280,000 tested, 0.93% active | Potency, µM (series often up to 57.7 µM), inactives show at the top dose activity change, negative = decrease | tau K18 P301L Alexa594 fluorescence, heparin fibrillization; further: potency means the concentration at half of the fitted maximal effect; nearly all actives have a fitted effect of over 55% in size
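Human tau K18 P301L (15 uM unlabeled, 0.24 uM Alexa 594-labeled) in 100 mM sodium acetate pH 7 with 20 uM heparin, 6 hr at 37 C. ThT 30 uM added, 1 hr ambient; Alexa 594 FP and total fluorescence read at 555/632 nm.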
Tau FP inhib: qHTS for Inhibitors of Tau Fibril Formation, Fluorescence Polarization; K18 P301L tau heparin fibrillization, Alexa594 FP, 6 h; Potency, µM (top dose mostly 57.7 µM), without a hit: at the top dose activity, negative = inhibition, usual class: inhibitors; 280,000 tested, 0.39% active; AID 1468, 2008; further: potency means the concentration at half of the fitted maximal effect; nearly all actives have a fitted effect of over 55% in size
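Recombinant K18 P301L […], labeled with Alexa 594 at 0.24 uM over 15 uM unlabeled; heparin inducer 20 uM final; 37 C, 6 hr; FP endpoint.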
* marks the source's active call; other numbers are inactive results; ? = inconclusive; . = no result given; [ ] = another dose, or the depositor's remark. Unless noted, the call rests on the fitted dose curve; in most records, active means well fitted curve in the direction sought with a large enough effect; inconclusive means small, poorly fitted or top-dose-only effect, or another doubt; inactive means no such curve, though single readings can be large; an effect the other way counts as inactive or inconclusive. Unless noted, on the % scale 0 is the no-effect control and ±100 the full control effect.

SMILES | Sfp inh | JMJD2E inh | Tau fibril ThT | Coupling enz | Tau fluor cs | Tau FP inhib
Cc1ccc2c(c1)sc(C)[n+]2CCCS(=O)(=O)[O-] | 1µM* | -4% | ? | -1 | 3% | -16%
O=C(O)c1ccc(-c2ccccc2Cl)o1 | -7% | 5% | -3% | 20 | 0% | -6%
COc1cccc(Nc2nc(-c3sc(NC(=O)c4ccco4)nc3C)cs2)c1 | -13% | -3% | 10µM* | 1 | ? | ?
OC(CNCCc1ccc(C(F)(F)F)cc1)COc1cccc2ccccc12 (stereo unspecified) | 25µM* | 16% | ? | -3 | ? | -13%
Cc1c(C(=O)OC(C)C)sc(NC(=O)C2c3ccccc3Oc3ccccc32)c1C(=O)OC(C)C | . | . | 6% | . | -10% | ?
Cc1ccc(C=Nc2ccc(N(C)C)cc2)o1 | ? | 13µM* | 10µM* | -22 | ? | 25µM*
Oc1ccccc1C=Nc1cccc2ccccc12 | 1% | . | . | -2 | . | .
O=C1C(Cl)=C(N2CCC(C(=O)O)CC2)C(=O)c2ccccc21 | ? | -20% | 4.5µM* | -29 | 10µM*[quencher] | 11µM*
Cc1ccccc1N=C1NC(=O)/C(=C/c2cccn2C)S1 | 3% | -1% | ? | -1 | -29% | -3%
CCNC(=S)N1CCN(c2ccc([N+](=O)[O-])cc2)CC1 | 2% | 1% | 5.6µM* | 0 | -5% | 2%
NC(=O)C1CCN(C2=C(Cl)C(=O)c3ccccc3C2=O)CC1 | 18µM* | 7% | 13% | -51* | 3% | 3%
Cc1ccc(-c2ccc(NC(=O)C3C4C=CC(C4)C3C(=O)O)cc2)o1 (stereo unspecified) | 2.2µM* | ? | ? | 3 | -12% | 5%
O=Cc1ccc(N2CCCC2)c([N+](=O)[O-])c1 | 10% | -20% | ? | 0 | -4% | 3%
COc1ccc(CCn2c(-c3ccco3)nc3nc4ccccc4nc32)cc1 | 35µM* | ? | -7% | -7 | 12% | 1%
Cc1cccnc1NC(=S)NCCc1ccccc1 | 40µM* | ? | -17% | 1 | -19% | 3%
O=C(CCSCc1cccc(Cl)c1)NCc1ccc(F)cc1Cl | . | . | -14% | . | -23% | 2%
Cc1cc(Oc2ccccc2)nc(NCc2ccccc2)n1 | 2% | 1% | ? | 3 | -17% | -4%
Oc1ccc(/C=N/Nc2ccnc3cc(Cl)ccc23)cc1O | ? | ? | 10µM* | -8 | 16µM*[quencher] | 13%
COc1ccccc1CNS(=O)(=O)c1ccc2[nH]c3c(c2c1)CCCCC3 | . | . | -9% | . | 16µM*[quencher] | ?
O=C(CSc1ccc(-c2ccncc2)nn1)c1ccccc1 | 8% | 0% | -10% | -3 | -9% | -10%
COc1ccc(C(=O)Nc2sc3c(c2C(N)=O)CCCC3)cc1OC | -3% | . | . | 0 | . | .
COc1ccc(Cn2c3nc4ccccc4nc3c3c(=O)n(Cc4ccco4)c(C)nc32)cc1 | 7.9µM* | ? | ? | -6 | -8% | -6%
COc1ccc(Nc2nc3ccc(C)cc3nc2-n2nc(C)cc2C)cc1Cl | . | . | -10% | . | 14µM*[quencher] | ?
CCOC(=O)N1CCN(S(=O)(=O)c2ccc(C(=O)NNc3nc4c(C)cc(C)cc4s3)cc2)CC1 | ? | -2% | -7% | -3 | -12% | 0%
C/C(=N\Nc1nc2ccccc2s1)c1ccc2c(c1)OCO2 | -28% | -7% | ? | 4 | ? | -1%
SMILES | Sfp inh | JMJD2E inh | Tau fibril ThT | Coupling enz | Tau fluor cs | Tau FP inhib
COc1ccccc1CNC(=O)c1cccs1 | 11% | -1% | 3% | 1 | 3% | 4%
CNc1ccc(/C=C2\COc3ccccc3C2=O)cc1[N+](=O)[O-] | -7% | 1% | 1.6µM* | 5 | -12% | -2%
Oc1ccc(/C=N/n2cc(-c3ccccc3)[nH]c2=S)cc1 | 18µM* | ? | 10µM* | 0 | ? | 3%
COC(=O)N1CC=CC1(C)C(=O)NCc1ccc(C)o1 (stereo unspecified) | ? | -85% | 22µM* | -8 | -19% | ?
CCc1nnc2c3ccccc3nc(Nc3ccc(F)c(Cl)c3)n12 | . | . | -8% | . | -19% | -16%
Cc1cccc(Cn2c(=O)n3nc(-c4ccccc4)nc3c3ccccc32)c1 | . | . | -6% | . | -22% | ?
C/C=C\C1=CCCC1Nc1ncnc2ccc(-c3c(C)noc3C)cc12 (stereo unspecified) | -2% | . | . | -1 | . | .
Cc1ccccc1CS(=O)(=O)CCC(=O)NCCCN1CCN(c2ccccc2F)CC1 | 9% | 0% | -4% | 3 | -3% | -1%
CC1=C/C(=C/N(C)c2ccccc2)C(=O)S1 | 28µM* | -24% | 20µM* | 0 | -23% | ?
Cc1nc2c3ccccc3n(Cc3ccccc3F)c2s1 | -21% | 8% | ? | 0 | -21% | ?
CC(=O)c1cc(C(=O)Nc2cc(C)cc(C)c2)c2ccccn12 | . | . | -10% | . | -30% | ?
Nc1nnc(CC(=O)N/N=C/c2cccc([N+](=O)[O-])c2)s1 | 50µM* | -10% | -11% | 3 | -2% | -3%
O=C(O)c1ccc(N/N=C/c2ccc(C(F)(F)F)cc2)cc1 | -1% | -13% | ? | 8 | -30% | ?
Fc1cccc2sc(Nc3nnc(-c4ccco4)o3)nc12 | 6% | ? | 13µM* | -12 | -23% | -5%
CCOCCCNC(=O)/C(C#N)=C/c1ccc(Cl)c([N+](=O)[O-])c1 | 6% | 20µM* | ? | 1 | -26% | 5%
